Test results published in PubChem BioAssay (EPA / NIEHS).
Calls of active or inactive are those of the source. Rule for the calls: active = hit-call score of the fitted dose curve at least 0.9, where 1 is the maximum; inactive = score below 0.9.

Assay: APR_HepG2_CellCycleArrest_72hr: Apredica 72-hour HepG2 Assay for Cell Cycle Arrest (AID 2282914)
Details: high-content imaging, actives raise or lower the signal
Outline: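 HepG2 cells were exposed to compounds at 0.39–200 uM (0.5% v/v DMSO final, duplicates) for 72 hr, fixed in 3.7% formaldehyde, permeabilized and stained with Hoechst 33342. Nuclear DNA content was quantified by high-content imaging; gain or loss of signal was fitted bidirectionally against DMSO.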

outcome, inactive:
Cc1cc(SC2=C(O)C[C@@](CCc3ccc(N)cc3)(C(C)C)OC2=O)c(C(C)(C)C)cc1CO, CCCCc1nc2cccnc2n1Cc1ccc(-c2ccccc2-c2nnn[nH]2)cc1, OCC(CO)n1cnc(-c2ccc(F)cc2)c1-c1ccnc(Oc2ccccc2)n1, c1ccc2occc2c1, CCCCC(CC)COC(=O)CCCCCCCC(=O)OCC(CC)CCCC (stereo unspecified), CC(C)(C)c1ccccc1, COC(=O)CCC(=O)OC, CCCCC(CC)COP(=O)(OCC(CC)CCCC)OCC(CC)CCCC (stereo unspecified), COC(=O)CCCC(=O)OC, O=C(O)c1[nH]n(-c2ccc(S(=O)(=O)O)cc2)c(=O)c1N=Nc1ccc(S(=O)(=O)O)cc1

Assay: APR_HepG2_CellLoss_72hr: Apredica 72-hour HepG2 Assay for Cell Loss (AID 2282915)
Details: high-content imaging
Outline: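 Cell number comes from Hoechst 33342-labelled nuclei, imaged at 20x after 3.7% formaldehyde fixation. Dosing was 0.39–200 uM, ten concentrations in duplicate, 0.5% DMSO final, for 72 h. Bidirectional fit relative to DMSO baseline.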

outcome, inactive:
O=C1c2c(O)cccc2Cc2cccc(O)c21, CCCCCCCC(=O)OC, OCC(O)CO, S=c1[nH]c2ccccc2s1, CO[C@@H]1COCC[C@@H]1N[C@@H]1CC[C@@](C(=O)N2CCc3ncc(C(F)(F)F)cc3C2)(C(C)C)C1, CS(=O)(=O)c1ccc([C@@H](C[C@H]2CCC(=O)C2)C(=O)Nc2cnccn2)cc1Cl, CC(C)(O)c1ccc(CNC(=O)c2cccnc2Oc2ccc(F)cc2)cc1, CN(C)CCCN(C)CCCN(C)C, Cc1cc(SC2=C(O)C[C@@](CCc3ccc(N)cc3)(C(C)C)OC2=O)c(C(C)(C)C)cc1CO, OCC(CO)n1cnc(-c2ccc(F)cc2)c1-c1ccnc(Oc2ccccc2)n1, c1ccc2occc2c1, CCCCC(CC)COC(=O)CCCCCCCC(=O)OCC(CC)CCCC (stereo unspecified), CC(C)(C)c1ccccc1, COC(=O)CCC(=O)OC, COC(=O)CCCC(=O)OC, O=C(O)c1[nH]n(-c2ccc(S(=O)(=O)O)cc2)c(=O)c1N=Nc1ccc(S(=O)(=O)O)cc1

AC50, active:
CCc1cc(C2=C(C(=O)O)N(c3ccccc3C(F)(F)F)S(=O)(=O)c3ccccc32)cc2c1OCO2 95.5 µM, CCCCCCCCCC[N+](C)(C)[O-] 140 µM, CN(C)CCCN1c2ccccc2Sc2ccc(Cl)cc21 33.9 µM, COc1ccc(C(=O)Nc2nc3ccccc3c(NCc3ccccc3)c2C#N)cc1 45.3 µM, COc1ccc(OC(F)(F)F)cc1CN[C@H]1CCCN[C@H]1c1ccccc1 27.5 µM, Oc1ccc(O)cc1 71.7 µM, CN(C)C(=O)NC1(c2ccccc2)CCN(CC[C@@]2(c3ccc(F)c(F)c3)CN(C(=O)c3ccccc3)CCO2)CC1 111 µM, CN(C)C(=O)NC1(c2ccccc2)CCN(CCC[C@]2(c3ccc(Cl)c(Cl)c3)CCCN(C(=O)c3ccccc3)C2)CC1 16 µM, NCCOCCOCCN 16.6 µM, CCc1nc(N)nc(N)c1-c1ccc(Cl)cc1 80.2 µM, Nc1nc(Cl)nc2c1ncn2[C@H]1C[C@H](O)[C@@H](CO)O1 0.162 µM, CCCCc1nc2cccnc2n1Cc1ccc(-c2ccccc2-c2nnn[nH]2)cc1 65.2 µM, CCCCC(CC)COP(=O)(OCC(CC)CCCC)OCC(CC)CCCC (stereo unspecified) 37.3 µM

Assay: APR_HepG2_P-H2AX_72hr: Apredica 72-hour HepG2 Assay for H2AX Phosphorylation (AID 2282916);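 note: phospho-histone H2A.x immunostain intensity per cell marking DNA damage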
Details: imaging, actives raise or lower the signal
Outline: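 Phospho-H2A.x imaging endpoint in HepG2 after 72 hr compound exposure (0.39–200 uM, duplicate wells). Activity derived by bidirectional curve fitting with DMSO as baseline.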

outcome, inactive:
O=C1c2c(O)cccc2Cc2cccc(O)c21, CCCCCCCC(=O)OC, CCc1cc(C2=C(C(=O)O)N(c3ccccc3C(F)(F)F)S(=O)(=O)c3ccccc32)cc2c1OCO2, OCC(O)CO, S=c1[nH]c2ccccc2s1, CCCCCCCCCC[N+](C)(C)[O-], CO[C@@H]1COCC[C@@H]1N[C@@H]1CC[C@@](C(=O)N2CCc3ncc(C(F)(F)F)cc3C2)(C(C)C)C1, CS(=O)(=O)c1ccc([C@@H](C[C@H]2CCC(=O)C2)C(=O)Nc2cnccn2)cc1Cl, Oc1ccc(O)cc1, CC(C)(O)c1ccc(CNC(=O)c2cccnc2Oc2ccc(F)cc2)cc1, CN(C)CCCN(C)CCCN(C)C, CCCCc1nc2cccnc2n1Cc1ccc(-c2ccccc2-c2nnn[nH]2)cc1, OCC(CO)n1cnc(-c2ccc(F)cc2)c1-c1ccnc(Oc2ccccc2)n1, c1ccc2occc2c1, CCCCC(CC)COC(=O)CCCCCCCC(=O)OCC(CC)CCCC (stereo unspecified), CC(C)(C)c1ccccc1, COC(=O)CCC(=O)OC, COC(=O)CCCC(=O)OC, O=C(O)c1[nH]n(-c2ccc(S(=O)(=O)O)cc2)c(=O)c1N=Nc1ccc(S(=O)(=O)O)cc1

AC50, active:
CN(C)CCCN1c2ccccc2Sc2ccc(Cl)cc21 81.2 µM, COc1ccc(C(=O)Nc2nc3ccccc3c(NCc3ccccc3)c2C#N)cc1 47.8 µM, CN(C)C(=O)NC1(c2ccccc2)CCN(CC[C@@]2(c3ccc(F)c(F)c3)CN(C(=O)c3ccccc3)CCO2)CC1 91.8 µM, CN(C)C(=O)NC1(c2ccccc2)CCN(CCC[C@]2(c3ccc(Cl)c(Cl)c3)CCCN(C(=O)c3ccccc3)C2)CC1 15.1 µM, NCCOCCOCCN 6.09 µM, CCc1nc(N)nc(N)c1-c1ccc(Cl)cc1 67.6 µM, Nc1nc(Cl)nc2c1ncn2[C@H]1C[C@H](O)[C@@H](CO)O1 0.0288 µM, CCCCC(CC)COP(=O)(OCC(CC)CCCC)OCC(CC)CCCC (stereo unspecified) 46.1 µM
